Reference: the supplement of paper PMC11732987, “Enantioselective OTUD7B fragment discovery through chemoproteomics screening and high-throughput optimisation” (Communications Chemistry, 2025)

Assays:
Test in all cases: log2 ratio of Biotin-Ahx-Ub-VS probe labelling (fragment/DMSO); higher = less target engagement (more negative = stronger competition), active = hit call of the paper (q ≤ 0.05, log2 ratio ≤ -1)
Conditions in all cases: compound concentration: 200 uM; treatment time: 3 h
USP42 = biological target: T1, USP42 (UniProt Q9H9J4)
T1 sequence (whole entry): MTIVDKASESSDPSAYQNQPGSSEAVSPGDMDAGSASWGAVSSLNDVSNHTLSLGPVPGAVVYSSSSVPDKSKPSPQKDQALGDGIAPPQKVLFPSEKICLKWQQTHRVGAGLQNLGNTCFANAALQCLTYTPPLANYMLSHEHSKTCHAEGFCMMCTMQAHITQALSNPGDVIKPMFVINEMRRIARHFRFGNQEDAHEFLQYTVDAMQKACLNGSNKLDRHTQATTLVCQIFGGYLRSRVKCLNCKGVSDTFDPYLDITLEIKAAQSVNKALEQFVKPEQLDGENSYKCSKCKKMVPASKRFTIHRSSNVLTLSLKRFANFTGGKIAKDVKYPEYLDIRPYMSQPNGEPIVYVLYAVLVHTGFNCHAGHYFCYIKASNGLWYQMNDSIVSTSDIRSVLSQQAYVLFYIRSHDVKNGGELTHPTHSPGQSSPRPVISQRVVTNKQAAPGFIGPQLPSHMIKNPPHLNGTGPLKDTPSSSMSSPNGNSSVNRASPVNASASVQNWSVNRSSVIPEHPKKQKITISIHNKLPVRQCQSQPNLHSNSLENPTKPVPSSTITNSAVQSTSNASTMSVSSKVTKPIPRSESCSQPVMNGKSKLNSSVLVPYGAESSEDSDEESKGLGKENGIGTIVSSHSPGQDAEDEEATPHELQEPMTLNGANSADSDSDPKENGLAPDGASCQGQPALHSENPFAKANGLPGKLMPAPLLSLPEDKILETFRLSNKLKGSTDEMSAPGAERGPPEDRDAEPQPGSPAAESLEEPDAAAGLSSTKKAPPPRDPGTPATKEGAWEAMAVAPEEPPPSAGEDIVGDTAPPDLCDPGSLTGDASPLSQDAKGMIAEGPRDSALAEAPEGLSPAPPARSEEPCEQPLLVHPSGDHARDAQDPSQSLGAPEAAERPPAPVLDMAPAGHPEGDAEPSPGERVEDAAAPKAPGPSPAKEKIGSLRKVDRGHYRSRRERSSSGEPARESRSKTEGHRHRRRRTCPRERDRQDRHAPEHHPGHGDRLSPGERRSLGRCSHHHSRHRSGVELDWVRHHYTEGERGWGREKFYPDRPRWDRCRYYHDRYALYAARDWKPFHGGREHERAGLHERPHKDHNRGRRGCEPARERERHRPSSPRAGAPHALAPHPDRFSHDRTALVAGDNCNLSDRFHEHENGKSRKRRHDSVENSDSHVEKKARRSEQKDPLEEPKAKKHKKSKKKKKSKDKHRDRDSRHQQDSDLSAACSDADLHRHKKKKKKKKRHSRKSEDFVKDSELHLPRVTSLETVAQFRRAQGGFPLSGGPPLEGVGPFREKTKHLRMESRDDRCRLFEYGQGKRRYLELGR
How it was run: (§1)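 Fragment (200 µM) or vehicle was incubated for 3 h with triplicate HEK293T lysate samples of 495 µg, which were then treated with Biotin-Ahx-Ub-VS at 0.5 µM final for 1 h. Labelled DUBs were enriched on NeutrAvidin, digested with LysC and trypsin, and analysed by diaPASEF LC-MS/MS. Values are average log2 fragment/vehicle ratios from an unpaired t-test on global-median-normalised Spectronaut label-free quantities, using proteins with ≥2 unique peptides.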

USP46 = USP46 (UniProt P62068)
How it was run: as §1

USP47 = biological target: T2, USP47 (UniProt Q96K76)
T2 sequence (whole entry): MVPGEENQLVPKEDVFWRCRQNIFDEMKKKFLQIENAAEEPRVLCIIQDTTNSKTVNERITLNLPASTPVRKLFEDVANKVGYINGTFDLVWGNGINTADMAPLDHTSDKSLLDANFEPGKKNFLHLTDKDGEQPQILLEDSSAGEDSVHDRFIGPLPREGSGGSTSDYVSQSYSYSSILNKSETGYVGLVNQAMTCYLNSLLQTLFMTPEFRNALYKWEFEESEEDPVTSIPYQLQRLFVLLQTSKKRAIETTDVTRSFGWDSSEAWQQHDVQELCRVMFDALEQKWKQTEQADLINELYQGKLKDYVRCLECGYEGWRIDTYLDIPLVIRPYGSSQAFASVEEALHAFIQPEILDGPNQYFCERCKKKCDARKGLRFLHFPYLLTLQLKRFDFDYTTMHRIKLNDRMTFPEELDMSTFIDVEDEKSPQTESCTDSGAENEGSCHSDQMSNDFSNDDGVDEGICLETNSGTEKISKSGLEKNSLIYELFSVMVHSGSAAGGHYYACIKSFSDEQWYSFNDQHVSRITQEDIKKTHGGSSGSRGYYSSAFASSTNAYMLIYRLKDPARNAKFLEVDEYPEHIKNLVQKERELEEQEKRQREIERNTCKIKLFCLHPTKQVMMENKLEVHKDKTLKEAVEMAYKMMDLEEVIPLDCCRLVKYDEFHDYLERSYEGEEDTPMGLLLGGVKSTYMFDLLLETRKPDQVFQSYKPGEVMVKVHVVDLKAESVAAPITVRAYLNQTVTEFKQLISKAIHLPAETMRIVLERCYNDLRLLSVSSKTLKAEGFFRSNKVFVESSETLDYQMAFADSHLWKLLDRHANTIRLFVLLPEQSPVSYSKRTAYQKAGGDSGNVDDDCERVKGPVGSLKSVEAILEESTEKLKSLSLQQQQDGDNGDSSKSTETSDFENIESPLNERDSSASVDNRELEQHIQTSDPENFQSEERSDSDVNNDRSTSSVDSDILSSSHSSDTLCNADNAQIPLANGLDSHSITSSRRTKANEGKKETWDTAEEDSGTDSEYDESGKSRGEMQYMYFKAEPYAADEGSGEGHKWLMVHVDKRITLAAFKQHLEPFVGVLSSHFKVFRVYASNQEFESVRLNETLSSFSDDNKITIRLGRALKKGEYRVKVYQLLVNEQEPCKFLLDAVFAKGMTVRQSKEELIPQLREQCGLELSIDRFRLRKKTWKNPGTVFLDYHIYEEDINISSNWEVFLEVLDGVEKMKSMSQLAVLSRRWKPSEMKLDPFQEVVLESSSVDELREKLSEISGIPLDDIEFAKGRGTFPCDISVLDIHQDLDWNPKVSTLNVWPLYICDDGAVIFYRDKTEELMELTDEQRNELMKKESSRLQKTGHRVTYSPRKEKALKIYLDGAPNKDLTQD
How it was run: as §1

USP48 = biological target: T3, USP48 (UniProt Q86UV5)
T3 sequence (whole entry): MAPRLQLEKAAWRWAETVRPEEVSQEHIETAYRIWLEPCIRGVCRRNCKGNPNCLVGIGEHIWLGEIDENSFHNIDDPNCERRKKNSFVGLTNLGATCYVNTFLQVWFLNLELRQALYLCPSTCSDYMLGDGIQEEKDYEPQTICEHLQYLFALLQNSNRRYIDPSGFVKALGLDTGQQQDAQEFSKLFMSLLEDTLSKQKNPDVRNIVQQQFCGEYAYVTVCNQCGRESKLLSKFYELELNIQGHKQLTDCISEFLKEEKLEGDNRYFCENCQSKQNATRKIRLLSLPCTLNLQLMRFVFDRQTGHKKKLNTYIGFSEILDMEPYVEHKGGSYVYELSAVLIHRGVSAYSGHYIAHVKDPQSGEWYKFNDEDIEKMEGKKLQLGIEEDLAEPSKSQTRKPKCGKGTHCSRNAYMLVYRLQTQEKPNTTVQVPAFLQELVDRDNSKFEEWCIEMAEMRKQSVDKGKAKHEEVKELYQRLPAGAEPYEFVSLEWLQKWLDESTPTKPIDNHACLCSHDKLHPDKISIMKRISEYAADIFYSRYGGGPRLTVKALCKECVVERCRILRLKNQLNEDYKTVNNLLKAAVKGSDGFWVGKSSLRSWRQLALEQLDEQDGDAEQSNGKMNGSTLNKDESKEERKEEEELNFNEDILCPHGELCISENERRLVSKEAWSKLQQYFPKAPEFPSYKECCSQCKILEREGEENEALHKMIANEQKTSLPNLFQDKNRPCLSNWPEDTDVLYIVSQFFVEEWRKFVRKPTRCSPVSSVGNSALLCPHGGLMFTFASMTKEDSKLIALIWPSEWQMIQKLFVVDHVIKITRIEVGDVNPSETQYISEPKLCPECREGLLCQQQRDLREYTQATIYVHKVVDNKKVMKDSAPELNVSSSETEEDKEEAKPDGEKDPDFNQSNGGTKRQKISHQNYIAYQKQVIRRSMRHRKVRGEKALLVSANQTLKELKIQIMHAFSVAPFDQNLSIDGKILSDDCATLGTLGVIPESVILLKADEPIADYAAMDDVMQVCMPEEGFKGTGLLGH
How it was run: as §1

USP5 = biological target: T4, USP5 (UniProt P45974)
T4 sequence (whole entry): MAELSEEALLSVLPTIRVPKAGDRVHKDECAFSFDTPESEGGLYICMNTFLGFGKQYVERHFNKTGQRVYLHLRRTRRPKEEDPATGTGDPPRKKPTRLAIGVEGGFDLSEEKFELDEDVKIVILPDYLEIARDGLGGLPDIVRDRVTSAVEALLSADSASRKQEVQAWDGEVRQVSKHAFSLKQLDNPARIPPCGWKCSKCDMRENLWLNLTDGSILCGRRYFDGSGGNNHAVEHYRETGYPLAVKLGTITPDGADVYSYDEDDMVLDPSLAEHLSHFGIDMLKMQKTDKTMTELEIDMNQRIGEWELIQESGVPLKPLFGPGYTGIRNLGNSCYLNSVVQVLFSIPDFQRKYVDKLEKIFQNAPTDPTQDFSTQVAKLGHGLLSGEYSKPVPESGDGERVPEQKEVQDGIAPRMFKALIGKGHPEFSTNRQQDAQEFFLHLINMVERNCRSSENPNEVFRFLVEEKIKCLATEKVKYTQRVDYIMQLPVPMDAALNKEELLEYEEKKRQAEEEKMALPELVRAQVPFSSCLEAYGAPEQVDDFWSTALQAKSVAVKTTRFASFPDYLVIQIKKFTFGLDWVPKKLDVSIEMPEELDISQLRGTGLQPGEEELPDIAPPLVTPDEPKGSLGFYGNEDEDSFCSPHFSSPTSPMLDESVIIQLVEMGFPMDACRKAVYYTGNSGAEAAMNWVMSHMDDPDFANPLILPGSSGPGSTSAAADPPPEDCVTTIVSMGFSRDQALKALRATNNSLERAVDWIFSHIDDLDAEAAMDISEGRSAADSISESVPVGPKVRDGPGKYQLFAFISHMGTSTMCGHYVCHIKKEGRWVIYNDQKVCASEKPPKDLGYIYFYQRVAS
How it was run: as §1

USP54 = USP54 (UniProt Q70EL1)
How it was run: as §1

USP7 = USP7 (UniProt Q93009)
How it was run: as §1

USP8 = biological target: T5, USP8 (UniProt P40818)
T5 sequence (whole entry): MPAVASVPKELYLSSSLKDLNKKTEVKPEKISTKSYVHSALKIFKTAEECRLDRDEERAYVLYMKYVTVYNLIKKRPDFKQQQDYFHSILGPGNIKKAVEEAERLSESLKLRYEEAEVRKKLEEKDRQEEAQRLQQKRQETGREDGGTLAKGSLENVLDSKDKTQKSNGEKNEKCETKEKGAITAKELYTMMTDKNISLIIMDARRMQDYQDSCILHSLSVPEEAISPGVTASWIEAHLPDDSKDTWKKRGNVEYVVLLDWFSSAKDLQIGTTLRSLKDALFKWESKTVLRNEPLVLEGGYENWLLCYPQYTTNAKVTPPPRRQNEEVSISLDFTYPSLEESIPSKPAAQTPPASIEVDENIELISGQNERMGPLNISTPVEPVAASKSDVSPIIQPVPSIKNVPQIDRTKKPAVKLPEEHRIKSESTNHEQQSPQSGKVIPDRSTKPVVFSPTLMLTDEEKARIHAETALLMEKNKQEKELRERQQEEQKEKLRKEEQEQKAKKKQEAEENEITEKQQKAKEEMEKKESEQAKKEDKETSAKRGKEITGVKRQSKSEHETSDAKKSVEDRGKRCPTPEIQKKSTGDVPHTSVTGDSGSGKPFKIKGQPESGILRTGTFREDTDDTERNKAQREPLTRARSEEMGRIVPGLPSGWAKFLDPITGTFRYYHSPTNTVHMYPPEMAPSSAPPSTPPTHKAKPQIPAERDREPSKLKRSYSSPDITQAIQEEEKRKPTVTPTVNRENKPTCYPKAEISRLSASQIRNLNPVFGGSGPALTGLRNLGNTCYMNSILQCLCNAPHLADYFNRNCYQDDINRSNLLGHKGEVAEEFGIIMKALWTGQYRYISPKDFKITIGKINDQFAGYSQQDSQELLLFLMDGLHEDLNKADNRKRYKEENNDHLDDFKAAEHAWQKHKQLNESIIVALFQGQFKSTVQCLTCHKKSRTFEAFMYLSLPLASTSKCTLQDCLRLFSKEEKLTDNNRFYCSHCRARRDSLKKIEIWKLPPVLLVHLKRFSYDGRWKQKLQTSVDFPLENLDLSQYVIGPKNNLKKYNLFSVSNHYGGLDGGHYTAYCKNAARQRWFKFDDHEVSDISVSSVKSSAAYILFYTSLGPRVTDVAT
How it was run: as §1

USP9X = USP9X (UniProt Q93008)
How it was run: as §1

UniProt O00487 = biological target: UniProt O00487
How it was run: as §1

Measured: log2 ratio of Biotin-Ahx-Ub-VS probe labelling

Sequence of USP46 (P62068 whole entry): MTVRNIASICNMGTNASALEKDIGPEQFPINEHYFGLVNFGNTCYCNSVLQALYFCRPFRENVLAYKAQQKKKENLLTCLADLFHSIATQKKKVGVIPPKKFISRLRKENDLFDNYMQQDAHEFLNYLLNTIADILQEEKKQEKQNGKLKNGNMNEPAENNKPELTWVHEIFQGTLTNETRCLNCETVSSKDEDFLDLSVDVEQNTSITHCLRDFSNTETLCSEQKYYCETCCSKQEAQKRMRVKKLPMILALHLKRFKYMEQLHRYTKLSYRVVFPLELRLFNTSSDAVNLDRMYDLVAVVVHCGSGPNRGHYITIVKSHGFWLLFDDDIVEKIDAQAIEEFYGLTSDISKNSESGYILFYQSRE
Sequence of USP9X (Q93008 whole entry): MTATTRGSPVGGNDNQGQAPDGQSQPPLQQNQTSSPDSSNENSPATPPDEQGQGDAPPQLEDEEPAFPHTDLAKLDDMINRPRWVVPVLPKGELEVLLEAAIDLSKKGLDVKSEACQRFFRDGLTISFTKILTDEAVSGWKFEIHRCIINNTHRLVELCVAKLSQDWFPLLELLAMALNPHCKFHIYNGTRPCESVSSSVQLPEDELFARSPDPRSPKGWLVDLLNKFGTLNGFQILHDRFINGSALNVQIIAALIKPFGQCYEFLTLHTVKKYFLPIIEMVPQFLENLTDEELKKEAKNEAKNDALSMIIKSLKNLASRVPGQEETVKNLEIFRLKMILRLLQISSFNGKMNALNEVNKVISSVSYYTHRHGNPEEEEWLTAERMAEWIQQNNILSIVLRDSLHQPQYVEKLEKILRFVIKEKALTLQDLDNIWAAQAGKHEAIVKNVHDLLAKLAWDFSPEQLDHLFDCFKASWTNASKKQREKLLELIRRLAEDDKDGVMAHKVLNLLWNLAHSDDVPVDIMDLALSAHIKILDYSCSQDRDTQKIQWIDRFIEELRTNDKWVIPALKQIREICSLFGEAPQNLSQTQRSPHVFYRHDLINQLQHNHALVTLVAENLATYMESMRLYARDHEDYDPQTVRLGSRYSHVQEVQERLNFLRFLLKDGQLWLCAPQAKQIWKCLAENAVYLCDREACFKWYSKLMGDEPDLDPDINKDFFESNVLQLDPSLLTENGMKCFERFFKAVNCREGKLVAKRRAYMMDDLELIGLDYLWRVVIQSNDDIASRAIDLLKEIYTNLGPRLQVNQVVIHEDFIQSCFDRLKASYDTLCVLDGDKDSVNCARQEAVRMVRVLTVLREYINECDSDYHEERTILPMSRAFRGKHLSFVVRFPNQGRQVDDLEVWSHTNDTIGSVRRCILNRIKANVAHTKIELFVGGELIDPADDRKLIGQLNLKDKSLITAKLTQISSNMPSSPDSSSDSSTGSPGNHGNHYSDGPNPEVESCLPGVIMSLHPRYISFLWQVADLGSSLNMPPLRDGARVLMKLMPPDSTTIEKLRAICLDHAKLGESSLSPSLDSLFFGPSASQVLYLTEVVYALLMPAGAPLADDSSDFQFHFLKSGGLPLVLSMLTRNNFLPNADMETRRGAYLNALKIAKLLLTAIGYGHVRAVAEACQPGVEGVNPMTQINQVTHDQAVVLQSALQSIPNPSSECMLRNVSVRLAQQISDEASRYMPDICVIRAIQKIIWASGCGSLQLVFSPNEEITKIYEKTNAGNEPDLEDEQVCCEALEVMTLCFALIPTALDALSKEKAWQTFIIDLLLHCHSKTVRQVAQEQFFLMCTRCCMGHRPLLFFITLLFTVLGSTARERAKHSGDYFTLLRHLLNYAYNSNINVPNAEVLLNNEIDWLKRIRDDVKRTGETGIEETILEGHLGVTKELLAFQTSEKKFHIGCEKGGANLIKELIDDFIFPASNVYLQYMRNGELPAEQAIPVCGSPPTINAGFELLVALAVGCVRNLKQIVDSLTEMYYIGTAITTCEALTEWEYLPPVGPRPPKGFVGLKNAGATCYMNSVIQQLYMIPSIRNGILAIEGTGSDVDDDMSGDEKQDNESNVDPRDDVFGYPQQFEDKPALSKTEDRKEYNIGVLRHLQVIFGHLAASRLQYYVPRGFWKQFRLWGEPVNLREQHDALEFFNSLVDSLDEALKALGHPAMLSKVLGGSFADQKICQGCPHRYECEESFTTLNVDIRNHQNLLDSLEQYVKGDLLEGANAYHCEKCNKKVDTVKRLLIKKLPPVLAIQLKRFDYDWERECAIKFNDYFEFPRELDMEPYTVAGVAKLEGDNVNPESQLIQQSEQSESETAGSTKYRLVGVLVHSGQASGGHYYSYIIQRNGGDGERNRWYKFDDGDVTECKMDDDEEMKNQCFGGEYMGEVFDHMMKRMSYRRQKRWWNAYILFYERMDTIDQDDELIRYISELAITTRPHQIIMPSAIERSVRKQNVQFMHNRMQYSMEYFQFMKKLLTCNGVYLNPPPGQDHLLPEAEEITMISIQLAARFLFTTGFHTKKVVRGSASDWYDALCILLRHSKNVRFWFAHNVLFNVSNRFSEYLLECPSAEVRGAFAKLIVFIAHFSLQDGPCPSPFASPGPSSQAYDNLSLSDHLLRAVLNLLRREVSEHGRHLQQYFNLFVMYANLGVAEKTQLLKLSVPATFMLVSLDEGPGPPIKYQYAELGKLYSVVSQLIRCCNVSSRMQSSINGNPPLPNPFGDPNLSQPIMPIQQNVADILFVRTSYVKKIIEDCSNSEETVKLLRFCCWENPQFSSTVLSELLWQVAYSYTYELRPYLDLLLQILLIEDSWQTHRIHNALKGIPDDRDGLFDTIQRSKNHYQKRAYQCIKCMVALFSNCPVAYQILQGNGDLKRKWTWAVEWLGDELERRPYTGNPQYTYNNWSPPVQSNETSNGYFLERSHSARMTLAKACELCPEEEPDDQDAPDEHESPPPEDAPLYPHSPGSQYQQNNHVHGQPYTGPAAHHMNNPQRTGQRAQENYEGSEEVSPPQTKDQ
Sequence of USP7 (Q93009 whole entry, looked up): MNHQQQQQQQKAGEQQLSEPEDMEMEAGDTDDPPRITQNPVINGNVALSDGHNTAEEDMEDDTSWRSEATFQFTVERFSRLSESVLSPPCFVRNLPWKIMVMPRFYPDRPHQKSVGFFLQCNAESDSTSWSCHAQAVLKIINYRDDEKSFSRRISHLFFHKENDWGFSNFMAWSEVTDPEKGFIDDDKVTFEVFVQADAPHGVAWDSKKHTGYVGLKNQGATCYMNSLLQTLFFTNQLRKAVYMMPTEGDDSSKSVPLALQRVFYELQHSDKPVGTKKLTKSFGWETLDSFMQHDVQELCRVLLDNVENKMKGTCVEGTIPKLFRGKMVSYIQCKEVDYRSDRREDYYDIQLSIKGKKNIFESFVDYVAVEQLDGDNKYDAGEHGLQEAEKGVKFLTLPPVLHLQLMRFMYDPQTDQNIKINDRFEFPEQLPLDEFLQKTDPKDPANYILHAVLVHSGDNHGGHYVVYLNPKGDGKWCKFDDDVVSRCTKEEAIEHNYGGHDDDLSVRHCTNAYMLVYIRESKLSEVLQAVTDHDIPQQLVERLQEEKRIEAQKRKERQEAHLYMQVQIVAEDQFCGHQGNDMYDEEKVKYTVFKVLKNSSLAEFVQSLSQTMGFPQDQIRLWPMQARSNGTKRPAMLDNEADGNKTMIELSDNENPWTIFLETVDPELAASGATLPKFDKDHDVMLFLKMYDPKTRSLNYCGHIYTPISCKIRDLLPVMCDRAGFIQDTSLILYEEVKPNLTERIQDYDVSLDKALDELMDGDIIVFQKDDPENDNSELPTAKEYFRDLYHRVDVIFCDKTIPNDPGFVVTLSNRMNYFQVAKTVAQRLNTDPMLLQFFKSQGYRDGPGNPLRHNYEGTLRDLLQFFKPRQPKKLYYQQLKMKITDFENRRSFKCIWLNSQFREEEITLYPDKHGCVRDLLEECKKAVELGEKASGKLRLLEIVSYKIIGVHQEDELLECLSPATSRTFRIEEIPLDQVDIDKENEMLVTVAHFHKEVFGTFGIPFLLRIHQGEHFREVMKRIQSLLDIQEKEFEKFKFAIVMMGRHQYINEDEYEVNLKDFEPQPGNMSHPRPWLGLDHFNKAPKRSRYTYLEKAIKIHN
Sequence of UniProt O00487 (O00487 whole entry): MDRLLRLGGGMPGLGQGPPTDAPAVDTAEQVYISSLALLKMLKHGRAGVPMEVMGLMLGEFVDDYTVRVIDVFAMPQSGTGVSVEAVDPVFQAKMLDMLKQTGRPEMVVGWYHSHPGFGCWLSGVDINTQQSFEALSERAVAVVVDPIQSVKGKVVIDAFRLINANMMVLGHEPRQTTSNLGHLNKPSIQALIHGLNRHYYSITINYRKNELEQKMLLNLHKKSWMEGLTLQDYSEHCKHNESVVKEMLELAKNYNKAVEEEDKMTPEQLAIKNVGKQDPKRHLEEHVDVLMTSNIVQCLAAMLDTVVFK

C[C@@H](NC(=O)CCl)c1cccc(C#N)c1
inactive: USP42 0.213 | USP46 0.013 | USP47 -0.609 | USP48 -0.209 | USP5 0.067 | USP54 0.0518 | USP7 -0.0563 | USP8 -0.19 | USP9X -0.116 | UniProt O00487 0.0457
